# In PubChem BioAssay AID493000 (Johns Hopkins Ion Channel Center, 2010):
# The campaign covered roughly 1,900 compounds. About 390 (21%) were called active. How the calls were made is not given here. The list is a sample of the results.
# Assay: carbachol calcium response in non-induced M3R cells, confirmation, counter-screen for RGS4 inhibitor project, cell-based, HEK293 M3R (AID 493000);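 further: RGS4 induction absent so cells express M3R without RGS4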;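 on activity (percent): higher means more calcium signal and flags a non-specific hit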
# Settings: carbachol calcium Fluo-4, at 10 µM, submaximal (EC20) carbachol stimulus; active compounds read high, buffer wells 0%, carbachol control wells 100%
row,Structure (SMILES),activity (percent)
1,COc1ccc2c(c1OC)C(=O)OC2Nc1nc(-c2ccccc2)cs1 (centres undefined),inactive
2,Cc1ccc(Nc2nc(N)nc(CSc3nnc(C)s3)n2)cc1,inactive
3,CCOC(=O)C1=NN(c2ccc(Cl)cc2)/C(=C/C2=NCCc3cc(OC)c(OC)cc32)S1,inactive
4,O=C1NC(c2ccc(-c3ccccc3[N+](=O)[O-])o2)C(C(=O)c2ccc(Cl)cc2)C(O)(C(F)(F)F)N1 (centres undefined),38.5% (active)
5,CNCC(O)c1ccc(O)c(O)c1 (centres undefined),inactive
6,Cc1ccc(Nc2nc(N)nc(CN3CCN(Cc4ccccc4)CC3)n2)cc1Cl,inactive
7,Cc1nn(C(C)C(=O)N2CCOCC2)c(=O)c2nn(-c3ccccc3)c(C)c12 (centres undefined),inactive
8,CC(C)Cc1nc(Nc2ccc(S(=O)(=O)N3CCCC3)cc2)c2nnn(Cc3ccccc3)c2n1,inactive
9,CCCCOC(=O)CNc1nnc(SCC(=O)OCC)[nH]c1=O,inactive
10,CCc1ccc(C2C(C#N)=C(N)N(N3CCOCC3)C3=C2C(=O)CC(C)(C)C3)s1 (centres undefined),inactive
11,COc1ccccc1C1C(C#N)=C(N)Oc2c1c(-c1ccccc1)nn2-c1ccccc1 (centres undefined),34.5% (active)
12,O=C(/C=C/c1ccc(Cl)c([N+](=O)[O-])c1)c1cccnc1,43.5% (active)
13,CS(=O)(=O)N(CC(O)Cn1c2ccccc2c2ccccc21)c1cccc2ccccc12 (centres undefined),inactive
14,COc1ccc(OC)c(S(=O)(=O)N2CCCC(C(=O)N3CCC(C(N)=O)CC3)C2)c1 (centres undefined),inactive
15,Cc1ccc(Sc2cc(N3CCOCC3)nc(-c3ccccc3)n2)cc1,55.5% (active)
16,O=[N+]([O-])/C=C/c1ccc2c(ccn2Cc2ccccc2)c1,inactive
17,Cc1ccc(SC(CC(=O)c2ccc(C(C)(C)C)cc2)C(=O)O)cc1 (centres undefined),inactive
18,COc1cc(/C=C2/SC(=S)N(Cc3ccccc3)C2=O)cc(OC)c1O,inactive
19,CNc1nc(Nc2ccc(C)c(Cl)c2)nc(N)c1[N+](=O)[O-],inactive
20,O=C(O)c1ccc2c(c1)C(=O)N(c1ccc(/C=C/C(=O)c3ccccc3)cc1)C2=O,32% (active)
21,COc1cc(/C=C2/C(=O)NN(c3cccc(Cl)c3)C2=O)cc(Br)c1O,28.5% (active)
22,Cc1ccc(C)c(Cn2nnc3c(=O)[nH]c(C(=O)Nc4ccc(F)cc4)nc32)c1,45.5% (active)

row,Structure (SMILES),activity (percent)
1,C=C(C)C(=O)O[C@H]1C/C(C)=C\C(=O)/C=C(\C)[C@H](O)[C@@H]2OC(=O)C(=C)[C@@H]21,inactive
2,C=CCSc1nc2c(c(=O)[nH]1)C(C(C)C)C(C#N)=C(N)O2 (centres undefined),49.5% (active)
3,Cc1nc(Nc2ccc(S(=O)(=O)N3CCCC3)cc2)c2nnn(Cc3ccccc3)c2n1,inactive
4,CCOc1ccc(NC(=O)C/C(C)=N/NC(=O)Cc2cccs2)cc1,inactive
5,C#CCOc1ccc(/C=C2/C(=O)NN(c3ccccc3)C2=O)cc1OC,inactive
6,O=C(O)c1ccc2c(=O)n3c(nc2c1)/C(=C/c1ccc(Cl)c([N+](=O)[O-])c1)CC3,inactive
7,Cc1noc(NS(=O)(=O)c2ccc(N/C=C/C(=O)c3ccccc3)cc2)c1C,inactive
8,S=c1[nH]nc(-c2cccnc2)n1/N=C/C(Cl)=C\c1ccccc1,inactive
9,C1=C(N2CCOCC2)/C(=C/c2nc3ccccc3[nH]2)CC1,inactive
10,Cc1cc(C)nc(S/C=C/C(=O)c2ccccc2)n1,inactive
11,O=[N+]([O-])c1c(NCCO)cc(Sc2nc3ccccc3s2)c2nonc12,inactive
12,COc1cc(/C=C2/C(=O)ON=C2C)ccc1OCc1ccccc1F,inactive
13,C[C@H](NC(=O)c1nc[nH]c1C(=O)NCC(=O)OC(C)(C)C)c1ccccc1,inactive
14,COc1ccc(S(=O)(=O)Nc2ccc(O)c(Sc3nc4ccccc4s3)c2)cc1,inactive
15,O=C(CCN1CCc2ccccc2C(O)(c2ccccc2)C1)c1ccc2c(c1)OCCO2 (centres undefined),34.5% (active)
16,Cc1ccc(/C=C2\CCn3c2nc2cc(C(=O)O)ccc2c3=O)c(C)c1,33% (active)
17,COc1cc(Br)cc(/C=N/c2ncn[nH]2)c1O,inactive
18,O=C(/C=C/c1ccc(Cl)c([N+](=O)[O-])c1)c1ccc(O)cc1,43.5% (active)
19,Cc1ccc(-c2c3c(=O)n(C)c(=O)n(C)c3cn2-n2cnnc2)cc1,inactive
20,C#CCOc1ccc(/C=C2/C(=O)ON=C2C)cc1OCC,inactive
21,Cc1c(NC(=O)c2coc(=O)c(Br)c2)c(=O)n(-c2ccccc2)n1C,inactive
22,COC(=O)C1CCN(C(=O)c2cc(=O)[nH]c3ccccc23)CC1,inactive

row,Structure (SMILES),activity (percent)
1,O=C(COC(=O)c1cccc(Br)c1)Nc1cccc2c1C(=O)c1ccccc1C2=O,inactive
2,O=C(Nc1ccccc1)OCc1cc(-c2ccc(Cl)cc2)on1,inactive
3,O=S(=O)(Nc1nccs1)c1ccc2c(c1)OCCO2,inactive
4,O=C(O)C(c1ccccc1)N1C(=O)/C(=C\c2ccc(-c3cccc(Cl)c3)o2)SC1=S (centres undefined),inactive
5,c1ccc(C[C@H]2CNCCN2CCC23CC4CC(CC(C4)C2)C3)cc1,inactive
6,COc1ccc(NCc2nnc(SCc3ccccc3)n2-c2ccc(OC)cc2)cc1,inactive
7,Cc1nn2c(=O)cc(COC(=O)c3ccc(NC(=O)C(C)(C)C)cc3)nc2s1,inactive
8,Cn1c(-c2ccco2)nc2cc3ccccc3cc21,inactive
9,O=C(N/N=C/c1ccccc1O)/C(=C/c1ccccc1)CCO,inactive
10,Oc1ccc(/C=N/Nc2ccc(C(F)(F)F)cn2)cc1O,34.5% (active)
11,CCc1ccc2oc(-c3ccc(N)cc3)nc2c1,37.5% (active)
12,O=C1c2ccccc2NC(c2ccc(-c3cccc(Cl)c3)o2)N1O (centres undefined),inactive
13,O=C(Nc1ccc(Cl)cc1)OCc1cc(-c2ccccc2)on1,inactive
14,CCC(c1nnnn1Cc1ccco1)N(Cc1cc2cc(OC)ccc2[nH]c1=O)C1CCCCC1 (centres undefined),inactive
15,O=C(NCCCc1ccccc1)C1CCC(CNc2c(N3CCCCC3)c(=O)c2=O)CC1 (centres undefined),inactive
16,Cc1ccsc1/C=N/n1c(=S)[nH]nc(C)c1=O,inactive
17,CCCCC1S/C(=N/N=C/c2cccs2)NC1=O (centres undefined),inactive
18,CC(C)c1nc(SCC(=O)Nc2cccc(C(=O)O)c2)c2c3c(sc2n1)CCCC3,41.5% (active)
19,CCc1nnc(NS(=O)(=O)c2ccc(N=Cc3c(C)[nH]n(-c4ccc(C)cc4)c3=O)cc2)s1,inactive
20,CCn1c(O)c(N=NC2=NC(=O)CS2)c2cc(C)ccc21,inactive
